# Source: PubChem BioAssay (National Center for Advancing Translational Sciences (NCATS))
# In the library only some 5.3% were active in any assay of this set; here they are far more common.
# PNC assembly inh: High Content Assay for Compounds that inhibit the Assembly of the Perinucleolar Compartment | PC3M PTB-GFP, PNC prevalence imaging, 16 h; hits give low values | activity change (PNC), negative = inhibition, % at 10 µM | 140,000 tested, 3.1% active | AID 2417, 2010;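 active means readout at or below -70, meaning at least 70% loss of cells showing the perinucleolar compartment, a nuclear body marking cancer cells; inconclusive means readout between -30 and a set limit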;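 further: plate controls were DMSO wells for no effect and camptothecin positive control wells for full effect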
#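 Compounds are pinned in duplicate onto adhered PC3M cells stably expressing GFP-tagged PTB and incubated 16 h at 37 C. Cells are then fixed, nuclei stained with Hoechst, and PNC-positive cells counted.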
# HPGD inh: qHTS Assay for Inhibitors of HPGD (15-Hydroxyprostaglandin Dehydrogenase); 15-hydroxyprostaglandin dehydrogenase [NAD(+)] (Homo sapiens), P15428; purified HPGD, NADH fluorescence kinetic, PGE2 substrate; Potency, µM, for the others: at the top dose activity change, negative = inhibition, hits mostly inhibitors; 150,000 tested, 4.3% active; active means well fitted inhibition curve with a large enough effect, not every such curve was filed as active; inconclusive means small, poorly fitted or top-dose-only effect, or another doubt; inactive means no such curve, though single readings can be large or run the other way; further: potency means the concentration at half of the fitted maximal effect
#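 NADH formation kinetics: reaction with 30 uM PGE2 and 1 mM NAD+ (final), 20 nM enzyme, Tris-HCl pH 8 with Tween 20, after 15 min compound preincubation at room temperature. Fluorescence change, last versus first of five reads.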
# ALOX12 inhib: qHTS Assay for Inhibitors of 12-hLO (12-human lipoxygenase). Potency, µM (highest dose often 57.1 µM), for the others: at the top dose activity change, negative = inhibition, usual class: inhibitors. 150,000 tested, 0.12% active. purified 12-hLO, xylenol orange hydroperoxide absorbance. Polyunsaturated fatty acid lipoxygenase ALOX12 (Homo sapiens), P18054; further: potency means the concentration at half of the fitted maximal effect; nearly all actives have a fitted effect of over 55% in size
#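 Hydroperoxide formation by human 12-lipoxygenase from 40 uM arachidonic acid was followed colorimetrically via ferric-xylenol orange complex, using the 573/405 nm absorbance ratio. Enzyme concentration was 150 nM, with 30 min reaction at room temperature.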
# IMPase inh: qHTS Assay for Identifying the Cell-Membrane Permeable IMPase Inhibitors; Inositol monophosphatase 1 (Rattus norvegicus), P97697; inhibition (IP1 accumulation), % at 46.1 µM; 120,000 tested, under 10 active; CHO-M1 cells, IP1 accumulation, HTRF TR-FRET ratio; active means well fitted curve in the direction sought with a large enough effect in the signal ratio, not every such curve was filed as active; inconclusive means small, poorly fitted or top-dose-only effect, or a change in a side signal; inactive means no such curve, though single readings can be large or run the other way; the % refers to the signal ratio;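 further: cells stimulated with carbachol in lithium chloride buffer; plate controls were DMSO basal wells for no effect and reference inhibitor wells for full effect; higher means more IMPase inhibition seen as more IP1 and lower FRET ratio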
#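 Carbachol-driven Gq signalling in CHO-M1 cells (2000/well) generates IP1. Compounds that block IMPase raise IP1 and so reduce the FRET signal from Eu-anti-IP1 and d2-IP1 after a 10 min room-temperature lysis.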
# IMPase Li cell: qHTS Assay for Identifying the Cell-Membrane Permeable IMPase Inhibitors: Potentiation with Lithium; CHO-M1 cells, IP1 TR-FRET (IP-One), carbachol + lithium; 210,000 tested, 0.35% active; Potency, µM (highest dose often 59.4 µM), without a hit: top-dose activity, negative = IMPase inhibition, usual class: inhibitors;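 further: IP1 builds up when IMPase is blocked and the TR-FRET signal falls; potency means the concentration at half of the fitted maximal effect; plate controls were basal vehicle for no effect and high inhibitor control for full effect; nearly all actives have a fitted effect of over 50% in size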
#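 CHO cells stably expressing M1 receptor (2000/well) were cultured 16–30 h, then exposed to compounds with a small lithium addition for 30 min at 37C. IP1 was measured by TR-FRET competition; AC50 from Hill fits.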
# ALOX15B inhib: qHTS Assay for Inhibitors of 15-hLO-2 (15-human lipoxygenase 2); purified 15hLO-2, xylenol orange hydroperoxide absorbance; AID 881, 2007; 110,000 tested, 0.56% active; Potency, µM (doses to about 57.1 µM), for inactives: top-dose activity change, negative = inhibition, actives largely listed as inhibitors; further: potency means the concentration at half of the fitted maximal effect; nearly all actives have a fitted effect of over 60% in size
# Target sequence (O15296 whole entry, looked up): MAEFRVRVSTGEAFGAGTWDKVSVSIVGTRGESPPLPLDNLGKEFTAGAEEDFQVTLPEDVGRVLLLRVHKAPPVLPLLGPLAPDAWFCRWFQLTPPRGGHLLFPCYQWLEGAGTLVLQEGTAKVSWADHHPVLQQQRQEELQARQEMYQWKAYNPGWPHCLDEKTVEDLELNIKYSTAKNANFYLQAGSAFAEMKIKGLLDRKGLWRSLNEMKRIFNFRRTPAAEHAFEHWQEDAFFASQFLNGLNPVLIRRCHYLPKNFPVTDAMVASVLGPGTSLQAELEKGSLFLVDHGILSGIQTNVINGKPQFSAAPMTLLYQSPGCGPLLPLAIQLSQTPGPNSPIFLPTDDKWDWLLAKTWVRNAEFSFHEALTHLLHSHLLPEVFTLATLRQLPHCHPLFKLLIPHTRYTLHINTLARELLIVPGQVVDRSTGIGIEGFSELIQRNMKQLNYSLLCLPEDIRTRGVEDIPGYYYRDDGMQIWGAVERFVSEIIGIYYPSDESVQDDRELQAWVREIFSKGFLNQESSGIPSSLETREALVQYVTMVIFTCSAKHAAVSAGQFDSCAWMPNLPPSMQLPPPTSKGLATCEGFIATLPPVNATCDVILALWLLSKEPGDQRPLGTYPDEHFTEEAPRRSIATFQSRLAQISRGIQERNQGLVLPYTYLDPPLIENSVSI
#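 Purified human 15hLO-2 (50 nM final) preincubated with compounds 15 min at room temperature in 25 mM Hepes pH 7.5, 0.01% Triton X-100, then 45 uM arachidonic acid added for 90 min; hydroperoxide detected via ferrous/xylenol orange, 573/405 nm absorbance ratio.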
# An asterisk follows results filed as active; ? = inconclusive; nt = no result given; [ ] = remark or other dose. Unless noted, the call rests on the fitted dose curve; in most records, active means well fitted curve in the direction sought with a large enough effect; inconclusive means small, poorly fitted or top-dose-only effect, or another doubt; inactive means no such curve, though single readings can be large; an effect the other way counts as inactive or inconclusive. Unless noted, on the % scale 0 is the no-effect control and ±100 the full control effect.
SMILES,PNC assembly inh,HPGD inh,ALOX12 inhib,IMPase inh,IMPase Li cell,ALOX15B inhib
N#Cc1cccc(NC(=O)N2CCCC3(CCN(C(=O)c4csnn4)CC3)C2)c1,nt,-3%,1%,nt,18%,2%
Cc1[nH]ccc(=O)c1OCc1c(F)cccc1Cl,nt,nt,nt,nt,1%,nt
COc1ccc(CN2CCN(C(=O)c3cc(OC)c(OC)c(OC)c3)CC2)cc1OC,-100*,-3%,-3%,1,1%,nt
CCOc1ccccc1Nc1cc(C)nc2nc(C)nn12,11,1.6µM*,-2%,-8,8%,nt
Nc1nc(=S)[nH]c2c1C1(CCCCC1)Cc1ccccc1-2,18,-10%,0%,nt,-2%,nt
O=C(NCc1n[nH]c(=S)n1-c1ccc(Cl)c(Cl)c1)c1ccc(S(=O)(=O)N2CCOCC2)cc1,nt,nt,nt,nt,-4%,nt
O=C(CSc1ncnc2ccccc12)c1ccco1,nt,nt,nt,nt,-7%,nt
O=C(N1CCCCCC1)n1c(Cc2ccccc2)nc2ccccc21,-119*,-16%,1%,2,10%,nt
CCCCNC(=O)c1ccc2c(c1)ncn2C1CCCCC1,2,22µM*,-1%,-2,0%,22%
O=C(O)CCCN1C(=O)/C(=C\c2ccco2)SC1=S,nt,nt,nt,nt,6%,nt
NC(=O)c1cc(-c2ccccc2)nc(Oc2ccccc2)n1,-117*,-20%,-3%,-1,2%[38.3 µM],-1%
CN(C(=O)c1ccc(=O)n(Cc2ccc(Cl)cc2)c1)c1ccccc1,nt,nt,nt,nt,21%,nt
O=C(COC(=O)CNC(=O)c1sc2ccccc2c1Cl)Nc1c(Cl)cc(Cl)cc1Cl,-26,-11%,-2%,nt,-14%,nt
Cc1ccc(S(=O)(=O)N(C)c2ccc(C(=O)NCC3CCCO3)cc2)cc1 (configuration not stated),-22,3.2µM*,-7%,0,-6%[38.3 µM],-7%
CC(=O)N=c1sc2nc3ccccc3nc2n1N(C(C)=O)C(C)=O,-4,?,-15%,?,13µM*,?
CCCN1C(=O)SC(CC(=O)Nc2ccc(C)cc2)C1=O (configuration not stated),-100*,-16%,-6%,10,4%,nt
Cc1cc(SCC(=O)c2ccc(Br)cc2)cc(C)[o+]1,nt,-13%,-8%[11.4 µM],nt,-4%,-13%[11.4 µM]
O=C(Nc1cccc(S(=O)(=O)N2CCCCC2)c1)c1ccc(S(=O)(=O)C(F)F)cc1,nt,nt,nt,nt,17%,nt
COc1ccc(CCn2c(Br)nc3c2c(=O)[nH]c(=O)n3C)cc1,-82*,13µM*,2%,-1,0%[38.3 µM],-2%
O=C(NCCCN1CCOCC1)c1sc2ccccc2c1Cl,nt,nt,nt,nt,-2%,nt
Cc1cccc(S(=O)(=O)C(C#N)c2nc3ccccc3nc2N2CC(C)OC(C)C2)c1 (configuration not stated),?,-5%,-14%,-10,-5%[38.3 µM],?
CCC(=O)Nc1ccc(S(=O)(=O)Nc2ccc(Cl)nn2)cc1,-80*,-15%,-2%,nt,-5%,nt
CC1(C)SC2C(NC(=O)C(NC(=O)N3CCNC3=O)c3ccccc3)C(=O)N2C1C(=O)O (configuration not stated),nt,-9%,-2%,nt,13%,-8%
C=CCOC(=O)C1=C(C)N=C2SCCC(=O)N2C1c1ccc(OC(=O)c2ccco2)cc1 (configuration not stated),-127*,-24%,3%,-5,11%[38.3 µM],-4%
CCc1ccc(CN2CCN(C(=O)c3cccc(OC)c3OC)CC2)cc1,-100*,-11%,0%,-11,5%,nt
COC(=O)c1ccc(-c2ccc(/C=N/N3C(=O)C4C5C=CC(CC5)C4C3=O)o2)cc1 (configuration not stated),nt,nt,nt,nt,21%,nt
Cc1c(NC(=O)c2cc3ccccc3o2)cccc1-c1nc2ccccc2o1,nt,nt,nt,4,nt,nt
